Assay results: PubChem BioAssay AID463173 (ICCB-Longwood Screening Facility, Harvard Medical School, 2010)
Among all 52,000 compounds or so, about 4,300 (8.3%) were called active. The sample holds actives, similar compounds and a random draw of the others, so the mix is not that of the screen. Cut-off read from the data, not from the text of the source: active = survival mostly below about 52% (no sharp cut-off); inactive = mostly above about 56%.

System: DeltatarO mutant
Assay: growth inhibition of S. aureus wild type versus tarO mutant, primary screen, teichoic acid synthesis inhibitors, RN4220, OD600 (AID 463173)
Details: OD600, 18 h, hits give low values, screened at 18.75 µg/mL (by protocol)

SMILES | survival
O=C(c1cccnc1)N1CCN(CCN2C(=O)C3C4C=CC(C4)C3C2=O)CC1 (stereo not given) | 89% (inactive)
COCCNC(=O)CN1C(=O)COc2ccc(S(=O)(=O)N3CCOCC3)cc21 | 88% (inactive)
CCOc1ccc(N2CC(c3nc4ccccc4n3CCCOc3ccc(OC)cc3)CC2=O)cc1 (stereo not given) | 44% (active)
COc1cccc(CNC(=O)c2ccc3c(=O)n4nc(Nc5ccccc5)sc4nc3c2)c1 | 88% (inactive)
Cc1cccc(N2CCN(C(=O)c3ccc(CS(=O)c4cccc(Cl)c4)o3)CC2)c1C (stereo not given) | 51% (active)
CCOC(=O)CNC(=O)Nc1cc(C(=O)NCc2ccccc2OC)ccc1N1CCCC1 | 80% (inactive)
CCCN1C(=O)C2(c3ccccc31)c1c(oc3ccc(F)cc3c1=O)C(=O)N2CCCOC(C)C (stereo not given) | 93% (inactive)
COc1ccccc1CNC(=O)Cn1c(=O)oc2cc(S(=O)(=O)N3CCC(C)CC3)ccc21 | 143% (inactive)
COc1ccc(OC)c(-c2cc(C(=O)Nc3ccc(C)c(C)c3)no2)c1 | -1% (active)
Cc1oc2ncnc(N3CCCCC3)c2c1C(=O)NCC1CCN(Cc2ccc(F)cc2)CC1 | 77% (inactive)
COc1cc(OC)c(NC(=O)Cn2cnc3nc4c(cc3c2=O)CCCC4)cc1Cl | -5% (active)
CCOc1ccc(CCNC(=O)c2cc3n(n2)CCCN(Cc2ccc(C)cc2)C3=O)cc1OCC | 112% (inactive)
CC(=O)c1cc(-c2ccc(F)cc2)n(CCC(=O)Nc2nc3ccc(C)cc3s2)c1C | 69% (inactive)
CCN(CC)C(=O)Cn1c(=O)n(-c2ccc(Cl)c(Cl)c2)c(=O)c2c(C)c(C(=O)N(CC)CC)sc21 | 83% (inactive)
O=C(NC(=S)NCc1ccccc1)c1ccco1 | 71% (inactive)
Cc1ccc(Cn2c(=O)n(-c3cccc(C(F)(F)F)c3)c(=O)c3c(C)c(C)sc32)c(C)c1 | 97% (inactive)
CC1C(=NO)C(C)C(c2ccccc2)NC1c1ccccc1 (stereo not given) | 99% (inactive)
O=C(Nc1ccc(F)cc1F)C(Cc1ccccc1)N1Cc2ccccc2C1=O (stereo not given) | -4% (active)
COc1ccc(-c2nc3sc(CCNC(=O)c4ccccc4C)c(C)n3n2)cc1 | 77% (inactive)
COc1cc(NS(=O)(=O)c2cc3c(cc2C)N(C)CCO3)cc(OC)c1OC | 90% (inactive)
CCCCn1c(SCC(=O)c2ccccc2)nc2sc3c(c2c1=O)CCCC3 | 44% (active)
CN1CCN(C(=O)/C(=C/c2cccs2)NC(=O)c2cccs2)CC1 | 74% (inactive)
COc1ccccc1NC(=O)C1=C(C)Nc2ncnn2C1c1cccn1C (stereo not given) | 8% (active)

SMILES | survival
CCCCCc1nn2cc(-c3ccccc3)nc2s1 | 105% (inactive)
CC(=O)N1c2ccc(S(=O)(=O)NCC3CCC(C(=O)Nc4ccccc4C)CC3)cc2CC1C (stereo not given) | 104% (inactive)
CCCCNC(=O)CSc1nc2cc3c(cc2c(=O)n1CCCCCC(=O)NCc1ccc(OC)cc1)OCO3 | 79% (inactive)
CCOc1ccc(OCC)c(NC(=O)C2CCCN(S(=O)(=O)c3ccc(C)cc3)C2)c1 (stereo not given) | 60% (inactive)
Cc1ccc(S(=O)(=O)c2nnn3c2nc(N2CCC(C)CC2)c2cc(Cl)ccc23)cc1C | 78% (inactive)
CN1CCN(C(=O)C2CCN(S(C)(=O)=O)CC2)CC1 | 83% (inactive)
CCN(CC)C(=O)Cn1cc(SCC(=O)Nc2ccccc2F)c2ccccc21 | 103% (inactive)
Cc1ccc(C)c(N2CCN(C(=O)Cn3cnc4nc5c(cc4c3=O)CCCC5)CC2)c1 | 87% (inactive)
CCOC(=O)c1cnc2ccc(OC)cc2c1Nc1ccc(OCc2ccccc2Cl)cc1 | 8% (active)
O=C(NCCc1ccc(Cl)cc1)c1ccc2c(c1)N(Cc1ccccc1F)C(=O)c1ccccc1S2(=O)=O | 79% (inactive)
CCc1c(C)nc2nncn2c1NCc1ccccc1 | 85% (inactive)
COc1ccccc1CNc1ncnc2c1nc1n2CCCC1 | 80% (inactive)
Cc1ccc(NC(=O)c2c(C)oc3ncnc(N4CCCCC4)c23)c(C)c1 | 108% (inactive)
COc1ccc(/C=C2\SC(=S)N(CCC(=O)NCCO)C2=O)cc1 | 104% (inactive)
COc1ccccc1NC(=O)COc1ccc(-c2nn(C)c(=O)c3ccccc23)cc1 | 37% (active)
CNC(=O)c1c(NC(=O)c2nc(SCc3ccc(C)cc3)ncc2Cl)sc2c1CCCC2 | 37% (active)
Cc1ccc(NC(=O)CSc2c3c(nc4ccccc24)CCCC3)cc1F | 30% (active)
Cn1cnc(S(=O)(=O)N2CCC(C(=O)N3CCN(c4ccc(Cl)cc4)CC3)CC2)c1 | 37% (active)
Cc1ccc(Cl)cc1NC(=O)c1cc(-c2ccc3c(c2)OCCO3)on1 | 34% (active)
Cc1cc(C)c(/C=C/c2onc(C)c2S(=O)(=O)N2CCC(C(=O)NCCc3ccccc3)CC2)c(C)c1 | 94% (inactive)
CCc1ccc(C2N=C(N)Nc3nc4ccccc4n32)cc1 (stereo not given) | 137% (inactive)
Cc1ccc(NC(=O)Nc2cccs2)c(C)c1 | 91% (inactive)
COC(=O)c1ccccc1NC(=O)C1CCCN(c2ncnc3onc(C)c23)C1 (stereo not given) | 80% (inactive)

SMILES | survival
O=C(OCc1ccccc1)c1ccc(-c2nnn(Cc3ccccc3F)n2)cc1 | 98% (inactive)
CC(=O)Nc1ccc(S(=O)(=O)N2CCN(Cc3ccccc3Cl)CC2)cc1 | 62% (active)
CC(C)(C)OC(=O)N1CCC(c2c(C(=O)N3CCN(c4ncccn4)CC3)cnn2-c2ccc(F)cc2)CC1 | 17% (active)
COc1ccc(CCNC(=O)C2COc3ccccc3C2)cc1OC (stereo not given) | 75% (inactive)
CCCCNS(=O)(=O)c1ccc(NC(=O)c2c(-c3ccccc3)noc2C)cc1 | 101% (inactive)
COc1ccccc1NC(=O)C1=C(C)Nc2nnnn2C1c1ccc(C(F)(F)F)cc1 (stereo not given) | 66% (inactive)
Cc1ccc(CN2CCCn3nc(C(=O)NCCc4ccc(Cl)cc4)cc3C2=O)cc1 | 71% (inactive)
Cc1oc(-c2ccccc2Cl)nc1CS(=O)CC(=O)N1CCN(c2cccc(C(F)(F)F)c2)CC1 (stereo not given) | 131% (inactive)
CCOC(=O)CN(Cc1ccccc1)C(C(=O)NC1CCCCC1)c1ccccc1 (stereo not given) | -1% (active)
COc1ccc(NC(=O)Cn2cnc3sc(C)c(S(=O)(=O)N4CCN(C)CC4)c3c2=O)cc1OC | 167% (inactive)
CCOc1cc(-c2nc(-c3ccc(-c4ccc(OC)cc4)nc3OC)no2)cc(OCC)c1OCC | 75% (inactive)
COc1c(Cl)cc(Cl)cc1C(=O)Nc1cccc(-c2nc3ccccc3o2)c1C | 109% (inactive)
CCCCN1CCc2nc(Nc3ccc(OC)cc3OC)ncc2C1 | 77% (inactive)
CC1=C(C(=O)OCC2CCCO2)C(c2ccccc2)NC(=O)N1 (stereo not given) | 102% (inactive)
COc1ccc(N2CCN(Cc3nc4c(c(=O)[nH]c(=O)n4C)n3Cc3ccc(C)cc3)CC2)cc1 | 113% (inactive)
CCOC(=O)c1cnc2cc(-c3ccc(Cl)cc3)nn2c1-c1ccccc1 | 68% (inactive)
O=S(=O)(c1ccc2nc(N3CCN(c4ccccc4)CC3)ccc2c1)N1CCCCC1 | 6% (active)
CCc1ccccc1NC(=O)c1nnn(-c2ccc(F)cc2)c1C | 74% (inactive)
COC(=O)CC(=O)CSc1nc(C)cc(C(F)(F)F)c1C#N | 83% (inactive)
Cc1ccc(S(=O)(=O)CC(=O)Nc2sc3c(c2C#N)CCCCC3)cc1 | 72% (inactive)
Cc1nc(N2CCCC2)c2c(C(=O)Nc3ccc(C)c(Cl)c3)c(C)oc2n1 | 124% (inactive)
CC(=O)c1c(C)n(-c2ccc(C)cc2)c2ccc(OC(=O)COc3ccccc3)cc12 | 62% (inactive)
CCN(c1cccc(C)c1)S(=O)(=O)c1nnc(NC(=O)C2CCCCC2)s1 | 71% (inactive)

SMILES | survival
COc1ccc(NC(=O)Cn2c(=O)nc(-c3ccccc3)c3ccccc32)cc1OC | 78% (inactive)
CCn1c2ccccc2c2cc(NC(=O)COc3ccc(C)c(C)c3)ccc21 | 119% (inactive)
O=C(NCC(c1cccnc1)N1CCc2ccccc21)c1ccccc1Br (stereo not given) | 56% (inactive)
O=C(NCCc1ccncc1)Nc1c[nH]c2ccccc2c1=O | 89% (inactive)
Cc1ccc2c(c1)N(CCC(=O)NCc1ccc(F)cc1)C(=O)CO2 | 62% (inactive)
COc1cccc(CN(Cc2ccco2)c2cnc(S(C)(=O)=O)nc2C(=O)Nc2cccc(Cl)c2C)c1 | 47% (active)
Cc1ccc(NS(=O)(=O)c2cc(Br)cc3c2N(C(=O)C2CC2)CC3)cc1C | 95% (inactive)
O=C(CSc1nc(-c2cccs2)cc(C(F)(F)F)n1)Nc1ccccc1Cl | 121% (inactive)
COc1cccc(-n2cc(C(=O)NCc3ccccc3OC)c3ccccc3c2=O)c1 | 72% (inactive)
CCC(C(=O)Nc1cccc(-c2nc3cccnc3s2)c1C)c1ccccc1 (stereo not given) | 92% (inactive)
CCN1C(=O)C(O)(C(C)C(=O)c2ccccc2)c2ccccc21 (stereo not given) | 57% (inactive)
O=C(NCc1cccn1Cc1ccccc1)Nc1ccc(Br)cc1F | 66% (inactive)
Cc1cccc(Cn2nnc3c(=O)[nH]c(C4CCCN(C(=O)c5ccccc5Cl)C4)nc32)c1 (stereo not given) | 71% (inactive)
O=C(CSc1nc2c([nH]c3ccccc32)c(=O)n1-c1ccc(F)cc1)Nc1ccc2c(c1)OCO2 | 58% (inactive)
Cc1cccc(CNC(=O)c2cnc3sc(N4CCCCCC4)nn3c2=O)c1 | 99% (inactive)
Cc1nn(C)c(C)c1S(=O)(=O)N(CC(=O)N1CCN(c2ccccc2)CC1)c1ccc(C(C)C)cc1 | 79% (inactive)
CCOc1ccc(CCNC(=O)c2ccc3c(c2)sc2nc(-c4ccc(F)cc4)cn23)cc1OCC | 42% (active)
COCCN(C(=O)c1ccco1)c1nnc(-c2ccc(F)cc2)s1 | 58% (inactive)
Cn1c(=O)c2c(nc(N3CCOCC3)n2Cc2cccc(Br)c2)n(C)c1=O | 80% (inactive)
Cc1noc(-c2ccc(NC(C)c3ccccc3)c([N+](=O)[O-])c2)n1 (stereo not given) | 70% (inactive)
O=C(O)c1ccc(/C=N/n2cnnc2)cc1 | 111% (inactive)
